Rows were chosen to be rich in hits. Some 4.4% of all compounds tested hit in one or more screens of this group.
tim23-1 inh: inhibits growth of tim23-1 mutant yeast; S. cerevisiae tim23-1 growth, BacTiter-Glo luminescence, 24 h; inhibition, % at 20 µM; actives 1.3% (n = 330,000); AID 463212;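 active = growth inhibition of the mutant yeast at or above 50%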;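 also: temperature-sensitive mutant grown at 25 °C; plate controls were DMSO-treated mutant yeast for no effect and medium wells lacking yeast for full effect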
SKKanGAS inh: inhibitors of SKKanGAS S. pyogenes growth in kanamycin (SK-promoter or general growth effect). AID 1662. inhibition, % at 7.5 µM. BacTiter-Glo, 6 h. actives 1.3% (n = 300,000);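 active = mean replicate score, as percent of positive control median, at least 50; inconclusive = mean below 50 but one replicate at or above 50; inactive = mean and every replicate below 50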;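 also: strain carries kanamycin resistance gene driven by streptokinase promoter and grows in 40 µg/ml kanamycin; loss of luminescence reflects streptokinase promoter inhibition or plain growth inhibition; 0% = median of DMSO wells and 100% = positive control at its reference dose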
PfHsp90 set2: growth inhibition of yeast expressing Plasmodium Hsp90; S. cerevisiae expressing PfHsp90, BacTiter-Glo ATP, 48 h; yeast lacking PDR1 and PDR3 efflux regulators; inhibition, % at 9.4 µM; actives 0.32% (n = 310,000);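 active = every replicate shows inhibition above about 80%, whatever the replicate mean, limit read from the data; inconclusive = mean inhibition reaches the set limit but some replicate falls short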;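 also: 0% = DMSO neutral controls and 100% = 20 µM radicicol positive controls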
tim10-1 inh: tim10-1 yeast growth inhibition | S. cerevisiae tim10-1 ts strain growth, BacTiter-Glo, 24 h | inhibition, % at 20 µM | actives 2.2% (n = 330,000);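 active = inhibition of at least 40%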;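 also: mutant grown at 25 °C; 0% = DMSO wells with yeast and 100% = wells holding no yeast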
TIM10 inh: inhibits growth of TIM10 yeast strain | inhibition, % at 10 µM | S. cerevisiae TIM10 strain growth, BacTiter-Glo luminescence, 24 h | actives 1.4% (n = 330,000) | AID 463195;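 active = inhibition of 40% or more at the single tested concentration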;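 also: wild-type TIM10 isogenic control strain grown at permissive 25 °C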
tim10-1 conf: tim10-1 yeast growth inhibition, confirmed | actives 56% (n = 7,400) | S. cerevisiae tim10-1 ts strain growth, BacTiter-Glo, 24 h | inhibition, % at 20 µM | shares compounds with tim10-1 inh;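 active = inhibition of yeast growth at or above a set limit in either of two repeat tests at 20 µM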;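 also: tim10-1 mutant grown at permissive 25 °C to find synthetic lethal compounds; 0% = DMSO yeast wells and 100% = medium wells without yeast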
* = called active by the depositor.

Results for O=C(Cn1cnc2ccccc2c1=O)NCc1cccs1 ?
tim23-1 inh: 6; SKKanGAS inh: -1; PfHsp90 set2: -10; tim10-1 inh: -11; TIM10 inh: -6

Results for C[C@H](CO)N1C[C@H](C)[C@@H](CN(C)S(C)(=O)=O)Oc2ccc(NC(=O)c3ccncc3)cc2C1=O ?
tim23-1 inh: -7; PfHsp90 set2: 13; tim10-1 inh: -12; TIM10 inh: 0

What do the screens show for `Cc1cc(NS(=O)(=O)c2ccc(C3CCCCC3)cc2)no1`?
tim23-1 inh: 35; SKKanGAS inh: 15; PfHsp90 set2: -134; tim10-1 inh: 41*; TIM10 inh: 13; tim10-1 conf: 20

Results for CCN(Cc1ccccc1)S(=O)(=O)c1ccc(C(=O)N(CCCN(C)C)c2nc3c(C)c(C)ccc3s2)cc1 ?
tim23-1 inh: 28; SKKanGAS inh: 27; PfHsp90 set2: 14; tim10-1 inh: 46*; TIM10 inh: 5; tim10-1 conf: -2

How did c1ccc(-n2nnnc2SCc2cccc3nsnc23)cc1 do in these assays?
tim23-1 inh: 36; SKKanGAS inh: 5; PfHsp90 set2: -8; tim10-1 inh: 40*; TIM10 inh: 23; tim10-1 conf: 33*

What do the screens show for `CC(C)(C)[C@H]1CCC(=O)N([C@H](CN=[N+]=[N-])Cc2ccccc2)CC1`?
tim23-1 inh: 36; SKKanGAS inh: 5; PfHsp90 set2: -12; tim10-1 inh: 41*; TIM10 inh: 19; tim10-1 conf: 24

What do the screens show for `COc1ccc(OCC(=O)Nc2ccc(S(=O)(=O)N3CCOCC3)cc2)cc1`?
tim23-1 inh: 24; SKKanGAS inh: 1; PfHsp90 set2: -14; tim10-1 inh: 48*; TIM10 inh: 33; tim10-1 conf: 32*

Results for O=C(CN1C(=O)CCC1=O)Nc1nc(-c2ccccn2)cs1 ?
tim23-1 inh: -5; SKKanGAS inh: -4; PfHsp90 set2: -8; tim10-1 inh: -4; TIM10 inh: -10

What do the screens show for `CCCCc1ccc(/C(C)=N/Nc2cc(N3CCOCC3)nc(C)n2)cc1`?
tim23-1 inh: 29; SKKanGAS inh: 20; PfHsp90 set2: 9; tim10-1 inh: 20; TIM10 inh: 3

Results for CCSc1nnc(NC(=O)c2cnccn2)s1 ?
tim23-1 inh: 14; SKKanGAS inh: 4; tim10-1 inh: 20; TIM10 inh: 18

How did CCOc1ccccc1Nc1nc(-c2sc(C)nc2C)cs1 do in these assays?
tim23-1 inh: 28; SKKanGAS inh: 31; PfHsp90 set2: -2; tim10-1 inh: 47*; TIM10 inh: 31; tim10-1 conf: 24

Results for Cc1cc(C)c2nc(N(CCN(C)C)C(=O)c3ccc(S(=O)(=O)N(C)CC4CCCO4)cc3)sc2c1 (centres undefined) ?
tim23-1 inh: 22; SKKanGAS inh: 2; PfHsp90 set2: -28; tim10-1 inh: 42*; TIM10 inh: 15; tim10-1 conf: 3

How did O=S(=O)(Nc1ccc(-n2cccc2)cc1)c1ccc(Cl)cc1Cl do in these assays?
tim23-1 inh: 13; SKKanGAS inh: 9; PfHsp90 set2: 62; tim10-1 inh: 48*; TIM10 inh: 33; tim10-1 conf: 26

How did N#Cc1c(NC(=O)c2ccc(Cn3cc(Br)cn3)o2)sc2c1CCCCCC2 do in these assays?
tim23-1 inh: 27; SKKanGAS inh: 43; PfHsp90 set2: 9; tim10-1 inh: 41*; TIM10 inh: 27; tim10-1 conf: 32*

How did CSc1ccc(COC(=O)CCS(=O)(=O)c2ccc(C)cc2)cc1 do in these assays?
tim23-1 inh: 50; SKKanGAS inh: -21; PfHsp90 set2: 13; tim10-1 inh: 34; TIM10 inh: 22

Results for Oc1ccccc1/C=N/Nc1nccnc1Cl ?
tim23-1 inh: 28; SKKanGAS inh: 19; tim10-1 inh: 55*; TIM10 inh: 28; tim10-1 conf: 20

What do the screens show for `Cc1ccc(Oc2ccc(NC(=O)C3=CC=CN4CCS(=O)(=O)N=C34)cc2)cc1`?
tim23-1 inh: 15; PfHsp90 set2: 2; tim10-1 inh: 8; TIM10 inh: -6

Results for CCc1nn(CCCC(=O)N2CCN(c3cccc(C)c3C)CC2)c(=O)c2cc3occc3n12 ?
tim23-1 inh: 38; SKKanGAS inh: 16; PfHsp90 set2: -3; tim10-1 inh: 54*; TIM10 inh: 27; tim10-1 conf: 21

Results for CCc1cccc(C)c1NC(=S)N(CCN(C)C)C(C)c1cccnc1 (centres undefined) ?
tim23-1 inh: -3; SKKanGAS inh: -4; tim10-1 inh: 15; TIM10 inh: -3

How did Fc1ccc(-[n+]2nc(Nc3ccccc3)sc2-c2c(Cl)cccc2Cl)cc1 do in these assays?
tim23-1 inh: 33; SKKanGAS inh: -2; PfHsp90 set2: 3; tim10-1 inh: 30; TIM10 inh: 22

Results for CC(C)NC(=O)CN1CCN(C(=O)c2ccc3oc(CCCc4ccccc4)nc3c2)CC1 ?
tim23-1 inh: 4; SKKanGAS inh: -10; PfHsp90 set2: 13; tim10-1 inh: 0; TIM10 inh: 7

Results for N#C/C(=C\c1ccc(O)c(Br)c1)C(=O)NCc1ccccc1 ?
tim23-1 inh: 28; SKKanGAS inh: 4; PfHsp90 set2: -40; tim10-1 inh: 47*; TIM10 inh: 19; tim10-1 conf: 17

Results for CC(=O)Oc1ccc([C@@H]2COc3c(ccc4c3C=CC(C)(C)O4)C2)c(OC(C)=O)c1 ?
tim23-1 inh: 11; SKKanGAS inh: 9; PfHsp90 set2: -77; tim10-1 inh: 3; TIM10 inh: 6

How did O=C(CN1C(=O)c2ccccc2S1(=O)=O)Nc1cccc(S(=O)(=O)N2CCCCC2)c1 do in these assays?
tim23-1 inh: 11; PfHsp90 set2: -12; tim10-1 inh: 10; TIM10 inh: 10

Results for Cc1ccc2c(c1)c1c(n2C)-c2[nH]ncc2CC1 ?
tim23-1 inh: 24; SKKanGAS inh: 14; tim10-1 inh: 55*; TIM10 inh: 6; tim10-1 conf: -27

What do the screens show for `CC(C)(C)C(=O)Nc1ccc(-c2nc3ccccc3c(=O)o2)cc1`?
tim23-1 inh: 10; PfHsp90 set2: 1; tim10-1 inh: 28; TIM10 inh: 30

What do the screens show for `Cc1cnc(C(=O)OCC(=O)NCc2ccc(Cl)cc2)cn1`?
tim23-1 inh: -6; PfHsp90 set2: 6; tim10-1 inh: -1; TIM10 inh: 3

Results for S=c1[nH]nc(-c2cc(-c3ccccc3)n[nH]2)n1/N=C/C(Br)=C/c1ccccc1 ?
tim23-1 inh: 50; SKKanGAS inh: 18; tim10-1 inh: 47*; TIM10 inh: 14; tim10-1 conf: 43*

How did CCOc1cc(N2CCOCC2)c(OCC)cc1NC(=O)c1ccc2ccccc2n1 do in these assays?
tim23-1 inh: 31; SKKanGAS inh: 4; PfHsp90 set2: 39; tim10-1 inh: 45*; TIM10 inh: 17; tim10-1 conf: 22

What do the screens show for `COc1ccc(N2CCN(CC(=O)c3ccccc3)CC2)cc1`?
tim23-1 inh: 12; SKKanGAS inh: 1; PfHsp90 set2: 0; tim10-1 inh: 29; TIM10 inh: 16

High-throughput results as filed in PubChem.
